Assay [1] is described as follows: qHTS assay to identify small molecule agonists of the estrogen receptor beta (ER-beta) signaling pathway - cell viability counter screen (AID 1259380). Note: nearly all actives have a fitted effect of over 30% in size. Note: potency is the fitted concentration of half-maximal effect. The method, boiled down: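 Luminescence read-out (CellTiter-Glo, 30 min, room temp) taken in the same wells as the beta-lactamase reporter assay; ER-beta-UAS-bla HEK293T cells exposed to DMSO-dissolved compounds for 16 hr at 37C in 2% charcoal-stripped FBS medium.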

In assay [2] the target is Androgen receptor (Homo sapiens) (UniProt P10275). Briefly: qHTS assay to identify small molecule agonists of the androgen receptor (AR) signaling pathway in the presence of an antagonist (AID 1259381; calls by dose curve; note: nearly all actives have a fitted effect of over 15% in size; note: potency is the fitted concentration of half-maximal effect). The method, boiled down: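 Luciferase read-out (ONE-Glo, 30min room temperature) in MDA-kb2 MMTV-reporter cells; agonist mode run in presence of AR antagonist nilutamide, 3.0uM final. Compounds tested as 15-point series, 16hr exposure at 37C, 0% CO2.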
Chain of Androgen receptor (Homo sapiens) (P10275 whole entry, looked up): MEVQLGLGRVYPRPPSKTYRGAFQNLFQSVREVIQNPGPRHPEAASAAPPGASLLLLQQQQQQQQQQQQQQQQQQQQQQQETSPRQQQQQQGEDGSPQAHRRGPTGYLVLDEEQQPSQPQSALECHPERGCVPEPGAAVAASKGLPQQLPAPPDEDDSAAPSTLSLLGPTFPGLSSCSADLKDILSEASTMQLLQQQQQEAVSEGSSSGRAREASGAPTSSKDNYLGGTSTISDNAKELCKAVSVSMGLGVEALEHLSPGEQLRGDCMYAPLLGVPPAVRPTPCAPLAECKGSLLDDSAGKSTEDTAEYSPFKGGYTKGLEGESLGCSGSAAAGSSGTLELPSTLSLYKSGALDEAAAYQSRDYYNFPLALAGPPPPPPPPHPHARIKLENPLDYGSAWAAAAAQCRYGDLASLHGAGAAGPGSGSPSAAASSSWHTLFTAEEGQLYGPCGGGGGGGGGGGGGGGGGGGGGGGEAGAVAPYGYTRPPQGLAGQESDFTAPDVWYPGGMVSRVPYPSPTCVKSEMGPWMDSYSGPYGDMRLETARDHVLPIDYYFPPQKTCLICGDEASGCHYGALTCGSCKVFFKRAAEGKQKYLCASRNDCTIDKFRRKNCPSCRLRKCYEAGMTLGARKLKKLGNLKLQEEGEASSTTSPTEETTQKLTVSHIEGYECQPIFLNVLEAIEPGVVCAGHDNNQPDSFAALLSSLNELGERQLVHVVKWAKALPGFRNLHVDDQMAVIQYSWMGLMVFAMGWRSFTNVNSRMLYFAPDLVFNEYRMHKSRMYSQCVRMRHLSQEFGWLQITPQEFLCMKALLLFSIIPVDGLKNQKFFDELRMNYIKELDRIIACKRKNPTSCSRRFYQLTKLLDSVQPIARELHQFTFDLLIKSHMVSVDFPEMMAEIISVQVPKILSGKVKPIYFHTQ

Assay [3] deals with Estrogen receptor (Homo sapiens) (UniProt P03372). Briefly: qHTS assay to identify small molecule agonists of the estrogen receptor alpha (ER-alpha) signaling pathway in the presence of an antagonist (AID 1259383; calls by dose curve; note: top concentration of the series differs between compounds; nearly all actives have a fitted effect of over 15% in size). The method, boiled down:
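Luciferase luminescence (ONE-Glo, 30min at room temperature) measured in VM7Luc4E2 cells after 22hr compound exposure at 15 concentrations, with 10.0nM ICI-182,780 final present; cells express endogenous ER-alpha and carry four EREs upstream of luciferase.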

Assay [4] can be described thus: qHTS assay to identify small molecule agonists or antagonists of the thyroid stimulating hormone receptor (TSHR) signaling pathway - wild type cell line counter screen (AID 1259384; calls by dose curve; note: potency is the fitted concentration of half-maximal effect). The method, boiled down:
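Counter screen in untransfected Hek293: compounds (15-point titration, triplicate) plus phosphodiesterase inhibitor Ro20-1724 added after 18 h plating; 30 min RT. Intracellular cAMP via competitive d2/cryptate immunoassay, 1 h incubation.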

The target in assay [5] is Thyrotropin receptor (Homo sapiens) (UniProt P16473). Briefly: qHTS assay to identify small molecule antagonists of the thyroid stimulating hormone receptor (TSHR) signaling pathway (AID 1259385; calls by dose curve; note: nearly all actives have a fitted effect of over 20% in size). The method, boiled down:
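Antagonist mode: compound-treated TSHR-expressing HEK293 cells were stimulated with 1.5 ng/mL TSH (final) in presence of Ro20-1724 for 30 min at RT. HTRF cAMP detection after 1 h; each compound tested at 15 concentrations, triplicate.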

Assay [6] can be described thus: qHTS assay to identify small molecule agonists of the estrogen receptor alpha (ER-alpha) signaling pathway in the presence of an antagonist - cell viability counter screen (AID 1259386). Note: nearly all actives have a fitted effect of over 30% in size. Note: potency is the fitted concentration of half-maximal effect. The method, boiled down: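 Read-out: CellTiter-Fluor fluorescence after 1hr reagent incubation, measured in the same wells as the luciferase readout. VM7Luc4E2 cells were exposed to 15 compound concentrations with 10.0nM ICI-182,780 for 22hr at 37C.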

The nature of assay [7]: qHTS assay to identify small molecule agonists of the androgen receptor (AR) signaling pathway in the presence of an antagonist - cell viability counter screen (AID 1259379).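 Note: MDA-kb2 human breast cancer cells carrying an MMTV luciferase reporter; series mostly up to about 92 µM; nearly all actives have a fitted effect of over 25% in size.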 The method, boiled down:
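Viability counter screen: CellTiter-Fluor fluorescence, measured in the same wells as the luciferase read-out. MDA-kb2 cells, 3,000/well, with nilutamide at 3.0uM final and compounds at 15 concentrations, 16 hr at 37C, 0% CO2.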

Assay [8] is described as follows: qHTS assay to identify small molecule antagonists of the estrogen receptor beta (ER-beta) signaling pathway - cell viability counter screen (AID 1259382).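 Note: HEK293T cells carrying ER-beta-UAS-bla reporter stimulated with estradiol; series mostly up to about 92 µM; nearly all actives have a fitted effect of over 55% in size.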 The method, boiled down:
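Luminescent ATP read-out (CellTiter-Glo, 30 min, RT) taken in the same wells as the bla reporter assay. HEK293T ER-beta-UAS-bla cells in 2% charcoal-stripped FBS were exposed to compounds with 1nM E2 for 16 hr at 37C.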

Values without a mark were called inactive. Results filed as inconclusive are left out. Calls of active or inactive are those of the source. Unless noted, calls come from the whole dose curve; as a rule, active = well fitted curve in the direction sought with a large enough effect in the repeat runs; inconclusive = weak or mixed curves; inactive = no such curve, though single readings can be large; an effect the other way counts as inactive or inconclusive.

Chain of Estrogen receptor (Homo sapiens) (P03372 whole entry, looked up): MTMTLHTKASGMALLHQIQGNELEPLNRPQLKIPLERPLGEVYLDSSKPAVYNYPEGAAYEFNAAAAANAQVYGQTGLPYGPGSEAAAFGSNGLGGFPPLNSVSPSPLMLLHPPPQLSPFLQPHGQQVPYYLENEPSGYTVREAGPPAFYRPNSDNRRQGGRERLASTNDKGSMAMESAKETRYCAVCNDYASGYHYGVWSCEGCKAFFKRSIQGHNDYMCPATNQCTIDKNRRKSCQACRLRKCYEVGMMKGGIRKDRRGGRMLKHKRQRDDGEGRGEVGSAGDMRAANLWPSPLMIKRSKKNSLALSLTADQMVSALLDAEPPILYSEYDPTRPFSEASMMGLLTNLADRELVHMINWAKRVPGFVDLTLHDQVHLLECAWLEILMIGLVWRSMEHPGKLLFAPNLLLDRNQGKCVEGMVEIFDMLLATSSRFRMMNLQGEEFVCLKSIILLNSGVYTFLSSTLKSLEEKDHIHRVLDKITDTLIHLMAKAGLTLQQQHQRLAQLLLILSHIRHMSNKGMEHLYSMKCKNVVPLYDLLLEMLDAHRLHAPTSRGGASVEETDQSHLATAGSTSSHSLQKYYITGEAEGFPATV
Chain of Thyrotropin receptor (Homo sapiens) (P16473 whole entry, looked up): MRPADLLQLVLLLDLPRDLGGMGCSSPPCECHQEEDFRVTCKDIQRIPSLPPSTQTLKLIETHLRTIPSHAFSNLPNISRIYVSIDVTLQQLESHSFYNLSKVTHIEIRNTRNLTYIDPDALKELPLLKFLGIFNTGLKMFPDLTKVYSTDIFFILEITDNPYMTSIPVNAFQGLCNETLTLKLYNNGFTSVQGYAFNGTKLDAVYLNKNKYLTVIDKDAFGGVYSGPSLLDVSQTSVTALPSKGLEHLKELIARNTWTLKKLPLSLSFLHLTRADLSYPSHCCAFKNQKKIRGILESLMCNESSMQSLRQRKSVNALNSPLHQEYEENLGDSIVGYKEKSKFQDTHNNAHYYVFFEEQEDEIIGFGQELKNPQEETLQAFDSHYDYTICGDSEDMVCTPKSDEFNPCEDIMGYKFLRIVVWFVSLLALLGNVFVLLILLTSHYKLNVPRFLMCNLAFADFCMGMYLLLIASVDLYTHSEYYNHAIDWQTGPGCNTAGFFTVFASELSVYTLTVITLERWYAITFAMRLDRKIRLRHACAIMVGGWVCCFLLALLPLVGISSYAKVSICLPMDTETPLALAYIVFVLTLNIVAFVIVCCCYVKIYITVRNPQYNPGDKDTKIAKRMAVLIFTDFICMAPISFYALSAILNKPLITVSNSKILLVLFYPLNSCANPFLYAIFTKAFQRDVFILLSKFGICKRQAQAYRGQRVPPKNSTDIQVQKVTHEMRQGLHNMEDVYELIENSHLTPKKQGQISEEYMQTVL

For `NC(N)=N/N=C/c1c(Cl)cccc1Cl`, the Potency in assay [1] is 29.8 µM (active); in assay [6], 15 µM (active). The Potency result in assay [2], in assay [3], in assay [4] and in assay [5] was “inactive” throughout.

Regarding `CCCCOC(=O)/C=C\C(=O)OCCCC`, the Potency result in assay [7], in assay [8], in assay [3], in assay [4], in assay [5] and in assay [6] was “inactive” throughout.

For `O=C(O)Cn1c(C(=O)Nc2nc(-c3ccccc3Cl)cs2)cc2ccccc21`, the Potency entry in assay [7], in assay [8], in assay [3], in assay [4], in assay [5] and in assay [6] was “inactive” each time.

Take `CC(C)(C)c1ccc(S)cc1`: the Potency entry in assay [7], in assay [8], in assay [3], in assay [4] and in assay [6] was “inactive” throughout.

Turning to `Cc1occc1S`, the Potency result in assay [7], in assay [8], in assay [3], in assay [4] and in assay [6] was “inactive” throughout.

As for `CC(Cc1cccc(C(F)(F)F)c1)NCCOC(=O)c1ccccc1` (stereo not drawn), the Potency entry in assay [7], in assay [8], in assay [4] and in assay [6] was “inactive” each time.

Consider `Oc1ccc(Cc2ccccc2)cc1`, for which the Potency result in assay [7], in assay [8], in assay [4], in assay [5] and in assay [6] was “inactive” each time.

As to `CN(c1nccc(=O)[nH]1)C1CCN(c2nc3ccccc3n2Cc2ccc(F)cc2)CC1`, the Potency entry in assay [7], in assay [8], in assay [3], in assay [4], in assay [5] and in assay [6] was “inactive” in each case.

Consider `CC(C(=O)O)c1ccc(C(=O)c2ccccc2)s1` (stereo not drawn), for which the Potency result in assay [7], in assay [1], in assay [8] and in assay [6] was “inactive” throughout.

As to `CCCCC(CC)COCCCN` (stereo not drawn), the Potency result in assay [7], in assay [3], in assay [4] and in assay [5] was “inactive” each time.

Regarding `CC(=O)c1ccc2c(c1)[C@H](NC(=O)c1ccc(F)cc1)[C@@H](O)C(C)(C)O2`, the Potency entry in assay [7], in assay [8], in assay [4], in assay [5] and in assay [6] was “inactive” throughout.

As for `CC(C)=CCCC(C)CC=O` (stereo not drawn), the Potency result in assay [7], in assay [8], in assay [4], in assay [5] and in assay [6] was “inactive” each time.

Regarding `CN1CCC[C@@H]1c1cccnc1`, the Potency result in assay [7], in assay [1], in assay [8] and in assay [6] was “inactive” each time.

Regarding `O=C(c1ccccc1)c1ccc2n1CCC2C(=O)O` (stereo not drawn), the Potency result in assay [7], in assay [1], in assay [8] and in assay [6] was “inactive” each time.

`Cc1cc(O)ccc1N`: in assay [1], the Potency was 48.8 µM (active). Besides, the Potency result in assay [2], in assay [3] and in assay [4] was “inactive” in each case.

As for `OCC1CC2CC1C1CCC(CO)C21` (stereo not drawn), the Potency entry in assay [7], in assay [3], in assay [4], in assay [5] and in assay [6] was “inactive” throughout.

`CC(=O)/C(C)=C/C1C(C)=CCCC1(C)C` (stereo not drawn): the Potency entry in assay [7], in assay [8], in assay [3], in assay [4], in assay [5] and in assay [6] was “inactive” in each case.

Regarding `C[C@H](CCC(=O)O)[C@H]1CC[C@H]2[C@@H]3[C@H](O)C[C@@H]4C[C@H](O)CC[C@]4(C)[C@H]3CC[C@]12C`, the Potency result in assay [7], in assay [8], in assay [3], in assay [4], in assay [5] and in assay [6] was “inactive” throughout.

On to `CCCCc1cc2ccccc2c(OCCN(C)C)n1`, for which the Potency entry in assay [7], in assay [4], in assay [5] and in assay [6] was “inactive” each time.

On to `Cc1cc(NC(=O)C(=O)O)cc(C)c1Oc1ccc(O)c2c1CCC2`, for which the Potency result in assay [7], in assay [2], in assay [8], in assay [3] and in assay [6] was “inactive” throughout.

On to `CCCCCC/C=C/C=O`, for which the Potency result in assay [7], in assay [1], in assay [8] and in assay [6] was “inactive” each time.

On to `N#Cc1cc2ccccc2c2ccccc12`, for which the Potency entry in assay [7], in assay [8], in assay [3], in assay [4], in assay [5] and in assay [6] was “inactive” throughout.

Consider `C[C@@H](C1=C(CCN(C)C)Cc2ccccc21)c1ccccn1`, for which the Potency entry in assay [7], in assay [8], in assay [4], in assay [5] and in assay [6] was “inactive” each time.

On to `CC[C@]12CCCN3CCc4c(n(c5ccccc45)C(=O)C1)[C@@H]32`, for which the Potency in assay [2] was 29.8 µM (active). Moreover, the Potency result in assay [4], in assay [5] and in assay [6] was “inactive” each time.

In the case of `O=C(O)COC(=O)Cc1ccccc1Nc1c(Cl)cccc1Cl`, the Potency result in assay [7], in assay [2], in assay [3], in assay [4], in assay [5] and in assay [6] was “inactive” in each case.

Regarding `C#CCOC(=O)[C@@H](C)Oc1ccc(Oc2ncc(Cl)cc2F)cc1`, the Potency entry in assay [7], in assay [8], in assay [3], in assay [4], in assay [5] and in assay [6] was “inactive” each time.

As for `O=C(O)Cc1cc(I)c(Oc2ccc(O)c(I)c2)c(I)c1`, the Potency result in assay [7], in assay [8], in assay [5] and in assay [6] was “inactive” throughout.

In the case of `Oc1ccc(C(O)CNCCCCCCNCC(O)c2ccc(O)c(O)c2)cc1O` (stereo not drawn), the Potency result in assay [1], in assay [8] and in assay [5] was “inactive” throughout. Further, in assay [4], the Potency is 6.19 µM (active).

On to `CCC(C)N(C)C(=O)c1cc2ccccc2c(-c2ccccc2Cl)n1` (stereo not drawn), for which the Potency entry in assay [7], in assay [2], in assay [8], in assay [3], in assay [4] and in assay [5] was “inactive” each time. Moreover, the Potency entry in assay [6] is “inactive”.

With `Cc1ccccc1N=Nc1ccc(N=Nc2c(O)ccc3ccccc23)c(C)c1`, the Potency result in assay [1], in assay [8], in assay [3], in assay [4], in assay [5] and in assay [6] was “inactive” throughout.

Consider `Cc1cccc(Oc2ccccc2)c1`, for which the Potency in assay [1] is 9.44 µM (active). Moreover, the Potency entry in assay [3], in assay [4], in assay [5] and in assay [6] was “inactive” in each case.

As to `NCCCOCCOCCOCCCN`, the Potency in assay [1] is 15.4 µM (active). Further, the Potency entry in assay [3], in assay [4], in assay [5] and in assay [6] was “inactive” in each case.

As to `CC(C)c1ccc2c(C(C)C)cc(C(C)C)c(S(=O)(=O)O)c2c1`, the Potency result in assay [7], in assay [2], in assay [8], in assay [3], in assay [4] and in assay [5] was “inactive” throughout. In assay [6], the Potency result is “inactive”.

The values above are taken from PubChem BioAssay (Tox21).
